Test results as given in PubChem BioAssay (Tox21).
Results filed as inconclusive are left out. Activity calls are given as the source filed them. Calls come from the whole dose curve; as a rule, active = well fitted curve in the direction sought with a large enough effect in the repeat runs; inconclusive = weak or mixed curves; inactive = no such curve, though single readings can be large; an effect the other way counts as inactive or inconclusive.

How the values were obtained:
[1] = qHTS RealTime-Glo MT Cell Viability Assay in HEK293 cells - 32 hour (AID 1224868); note: top concentration of the series differs between compounds; nearly all actives have a fitted effect of over 50% in size
Outline: (§1)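 Assay medium contained NanoLuc luciferase plus cell-permeant prosubstrate, added with HEK293 cells at 600 cells/well. After 5 h at 37 C/5% CO2 compounds were added; plates stayed at 37 C for 40 h with serial luminescence reads.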

[2] = A CellTox Green Cytotoxicity Assay to monitor cytotoxicity in HEK293 cells - 0 hour (AID 1224869); note: nearly all actives have a fitted effect of over 50% in size
Outline: (§2)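 Tox21 screen in HEK293: membrane-impermeant cyanine dye fluoresces on binding dead-cell DNA; compound pinned 5 h post-seeding, plates held at 37 C, signal read repeatedly through 40 h.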

[3] = qHTS RealTime-Glo MT Cell Viability Assay in HepG2 cells - 40 hour (AID 1224870); note: nearly all actives have a fitted effect of over 50% in size
Outline: (§3)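 HepG2 cells mixed with RealTime-Glo MT reagents (NanoLuc plus cell-permeant prosubstrate) were seeded at 600 cells/well, incubated 5 h at 37 C/5% CO2, then pinned with compounds in DMSO; nonlytic luminescence tracked viability during 40 h treatment.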

[4] = A CellTox Green Cytotoxicity Assay to monitor cytotoxicity in HEK293 cells - 40 hour (AID 1224871); note: nearly all actives have a fitted effect of over 45% in size
Outline: as §2

[5] = qHTS RealTime-Glo MT Cell Viability Assay in HEK293 cells - 16 hour (AID 1224872); note: top concentration of the series differs between compounds; nearly all actives have a fitted effect of over 50% in size
Outline: as §1

[6] = qHTS RealTime-Glo MT Cell Viability Assay in HEK293 cells - 40 hour (AID 1224874); conditions: RealTime-Glo luminescence, hits give low values; note: nearly all actives have a fitted effect of over 50% in size
Outline: (§4)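 HEK293 + NanoLuc + prosubstrate, 600 cells/well; 5 h, 37 C/5% CO2; compound 23 nL in DMSO by pintool; 37 C; luminescence read at 0, 8, 16, 24, 32 and 40 h time points.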

[7] = A CellTox Green Cytotoxicity Assay to monitor cytotoxicity in HEK293 cells - 24 hour (AID 1224875); note: series mostly up to about 77 µM; nearly all actives have a fitted effect of over 45% in size
Outline: as §2

[8] = A CellTox Green Cytotoxicity Assay to monitor cytotoxicity in HepG2 cells - 16 hour (AID 1224876); note: nearly all actives have a fitted effect of over 45% in size
Outline: (§5)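 Measurements at 0, 8, 16, 24, 32 and 40 h of treatment captured CellTox Green fluorescence in HepG2 cells that had been co-plated with reagent and preincubated 5 h at 37 C/5% CO2.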

[9] = qHTS RealTime-Glo MT Cell Viability Assay in HepG2 cells - 32 hour (AID 1224877); note: nearly all actives have a fitted effect of over 55% in size
Outline: (§6)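 qHTS, HepG2, 600 cells/well, RealTime-Glo (NanoLuc + prosubstrate) added with cells; 5 h preincubation; DMSO compound addition; 37 C; luminescence at 0/8/16/24/32/40 h.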

[10] = A CellTox Green Cytotoxicity Assay to monitor cytotoxicity in HepG2 cells - 24 hour (AID 1224878); note: nearly all actives have a fitted effect of over 45% in size
Outline: as §5

[11] = qHTS RealTime-Glo MT Cell Viability Assay in HEK293 cells - 0 hour (AID 1224880)
Outline: as §4

[12] = A CellTox Green Cytotoxicity Assay to monitor cytotoxicity in HEK293 cells - 32 hour (AID 1224881); note: nearly all actives have a fitted effect of over 40% in size
Outline: as §2

[13] = A CellTox Green Cytotoxicity Assay to monitor cytotoxicity in HepG2 cells - 0 hour (AID 1224882); note: nearly all actives have a fitted effect of over 35% in size
Outline: as §5

[14] = A CellTox Green Cytotoxicity Assay to monitor cytotoxicity in HepG2 cells - 32 hour (AID 1224883); note: nearly all actives have a fitted effect of over 50% in size
Outline: as §5

[15] = A CellTox Green Cytotoxicity Assay to monitor cytotoxicity in HEK293 cells - 8 hour (AID 1224884); note: nearly all actives have a fitted effect of over 35% in size
Outline: as §2

[16] = qHTS RealTime-Glo MT Cell Viability Assay in HepG2 cells - 16 hour (AID 1224885); note: nearly all actives have a fitted effect of over 50% in size
Outline: as §6

[17] = qHTS RealTime-Glo MT Cell Viability Assay in HEK293 cells - 24 hour (AID 1224886)
Outline: as §1

[18] = qHTS RealTime-Glo MT Cell Viability Assay in HEK293 cells - 8 hour (AID 1224887)
Outline: as §4

[19] = A CellTox Green Cytotoxicity Assay to monitor cytotoxicity in HepG2 cells - 40 hour (AID 1224879); note: nearly all actives have a fitted effect of over 40% in size
Outline: as §5

[20] = qHTS RealTime-Glo MT Cell Viability Assay in HepG2 cells - 8 hour (AID 1224873); note: nearly all actives have a fitted effect of over 55% in size
Outline: as §3
% is set by controls: 0 for no effect and ±100 for the full control effect.

O=C(O)/C=C(\CC(=O)O)C(=O)O
inactive: outcome [1] | outcome [2] | outcome [3] | Potency [4] | outcome [5] | max response [6] 4.26% | Potency [7] | Potency [8] | outcome [9] | Potency [10] | Potency [11] | Potency [12] | Potency [13] | Potency [14] | Potency [15] | outcome [16] | outcome [17] | outcome [18]

CC[C@@]1(c2ccccc2)NC(=O)N(C)C1=O
inactive: outcome [1] | outcome [2] | outcome [3] | Potency [4] | outcome [5] | max response [6] 14.4% | Potency [7] | Potency [8] | outcome [9] | Potency [10] | Potency [11] | Potency [12] | Potency [13] | Potency [14] | Potency [15] | outcome [16] | outcome [17] | outcome [18]

COC(=O)/C=C(\C)CCC=C(C)C
inactive: outcome [1] | outcome [2] | outcome [3] | Potency [4] | outcome [5] | Potency [7] | Potency [8] | outcome [9] | Potency [10] | Potency [19] | Potency [11] | Potency [12] | Potency [13] | Potency [14] | Potency [15] | outcome [16] | outcome [17] | outcome [18]

CC1(C)S[C@@H]2[C@H](NC(=O)Cc3ccccc3)C(=O)N2[C@H]1C(=O)O (tested in a mixture with another compound)
inactive: outcome [1] | outcome [2] | outcome [3] | Potency [4] | outcome [20] | max response [6] -2.11% | Potency [7] | Potency [8] | outcome [9] | Potency [10] | Potency [19] | Potency [12] | Potency [13] | Potency [14] | Potency [15] | outcome [16] | outcome [17] | outcome [18]

C=CCN1CCc2nc(N)sc2CC1
inactive: outcome [1] | outcome [2] | outcome [3] | Potency [4] | outcome [20] | max response [6] 7.02% | Potency [7] | Potency [8] | outcome [9] | Potency [10] | Potency [19] | Potency [11] | Potency [12] | Potency [13] | Potency [14] | Potency [15] | outcome [16] | outcome [17] | outcome [18]

NCC1CCC(C(=O)Oc2ccc(CCC(=O)O)cc2)CC1 (configuration not stated)
inactive: outcome [1] | outcome [2] | outcome [3] | Potency [4] | outcome [5] | max response [6] 8.81% | Potency [7] | outcome [9] | Potency [10] | Potency [19] | Potency [11] | Potency [12] | Potency [13] | Potency [14] | Potency [15] | outcome [16] | outcome [17] | outcome [18]

CCCCNCC
inactive: outcome [1] | outcome [2] | outcome [3] | Potency [4] | outcome [20] | max response [6] -1.39% | Potency [7] | Potency [8] | outcome [9] | Potency [10] | Potency [19] | Potency [11] | Potency [12] | Potency [13] | Potency [14] | Potency [15] | outcome [16] | outcome [17]

CCCCN=C(N)N=C(N)N
inactive: outcome [1] | outcome [2] | outcome [3] | Potency [4] | outcome [20] | max response [6] -14.6% | Potency [7] | Potency [8] | outcome [9] | Potency [10] | Potency [19] | Potency [11] | Potency [12] | Potency [13] | Potency [14] | Potency [15] | outcome [16] | outcome [17] | outcome [18]

CC(C)(O)c1ccc(C(C)(C)O)cc1
inactive: outcome [1] | outcome [2] | outcome [3] | Potency [4] | outcome [5] | Potency [7] | Potency [8] | outcome [9] | Potency [10] | Potency [19] | Potency [11] | Potency [12] | Potency [13] | Potency [14] | Potency [15] | outcome [16] | outcome [17] | outcome [18]

CC(C)C(=O)Nc1cccc(C2CN3CCSC3=N2)c1 (configuration not stated)
inactive: outcome [2] | outcome [3] | Potency [4] | outcome [5] | outcome [20] | max response [6] 0.0338% | Potency [7] | Potency [8] | outcome [9] | Potency [10] | Potency [19] | Potency [11] | Potency [12] | Potency [13] | Potency [14] | Potency [15] | outcome [16] | outcome [17] | outcome [18]

Cc1ccc(NC(N)=O)cc1
inactive: outcome [2] | outcome [3] | Potency [4] | outcome [5] | outcome [20] | max response [6] 11.1% | Potency [7] | Potency [8] | outcome [9] | Potency [10] | Potency [19] | Potency [11] | Potency [12] | Potency [13] | Potency [14] | Potency [15] | outcome [16] | outcome [17] | outcome [18]

C[C@@H]1CCC[C@H](C)N1CCCC(O)(c1ccccc1)c1ccccn1 (some centres not stated)
inactive: outcome [1] | outcome [2] | outcome [3] | Potency [4] | outcome [20] | max response [6] 4.53% | Potency [7] | outcome [9] | Potency [10] | Potency [19] | Potency [11] | Potency [12] | Potency [13] | Potency [14] | Potency [15] | outcome [16] | outcome [17] | outcome [18]

COC(=O)c1ccc(C(=O)O)cc1
inactive: outcome [2] | outcome [3] | Potency [4] | outcome [5] | outcome [20] | max response [6] 1.5% | Potency [7] | Potency [8] | outcome [9] | Potency [10] | Potency [19] | Potency [11] | Potency [12] | Potency [13] | Potency [14] | Potency [15] | outcome [16] | outcome [17] | outcome [18]

c1coc(Cn2cccc2)c1
inactive: outcome [1] | outcome [2] | outcome [3] | Potency [4] | max response [6] 2.22% | Potency [7] | Potency [8] | outcome [9] | Potency [10] | Potency [19] | Potency [11] | Potency [12] | Potency [13] | Potency [14] | Potency [15] | outcome [16] | outcome [17] | outcome [18]
